# From PubChem BioAssay (NCATS)
# Results filed as inconclusive are left out. A call without a number means that no potency is given here. Values without a mark were called inactive. The source made the active and inactive calls. Calls come from the whole dose curve; as a rule, active = well fitted inhibition curve with a large enough effect; inconclusive = small, poorly fitted or top-dose-only effect; inactive = flat fitted curve, though single readings scatter. Peptide text beside a SMILES is read from it.
# Tests used:
# [1] = qHTS profiling for inhibitors of Plasmodium falciparum proliferation (AID 504749); note: nearly all actives have a fitted effect of over 60% in size; settings: P. falciparum in erythrocytes, SYBR Green DNA, 72 h
# Method in brief: (§1)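 Three-day growth assay of blood-stage parasites in erythrocytes (0.3% parasitemia, 2.5% hematocrit) at 37 C, 5% CO2, quantified by SYBR Green DNA staining after overnight detergent lysis.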
# [2] = tested on: 3D7; assay: as above; settings: P. falciparum in erythrocytes, SYBR Green DNA, 72 h; series mostly up to 28.7 µM
# Method in brief: as §1
# [3] = tested on: 7G8; assay: as above; settings: P. falciparum in erythrocytes, SYBR Green DNA, 72 h; series mostly up to 28.7 µM
# Method in brief: as §1
# [4] = tested on: AA1029; assay: as above; settings: P. falciparum in erythrocytes, SYBR Green DNA, 72 h; series mostly up to 28.7 µM
# Method in brief: as §1
# [5] = tested on: AS120; assay: as above; settings: P. falciparum in erythrocytes, SYBR Green DNA, 72 h; series mostly up to 28.7 µM
# Method in brief: as §1
# [6] = tested on: ATS189; assay: as above; settings: P. falciparum in erythrocytes, SYBR Green DNA, 72 h; series mostly up to 28.7 µM
# Method in brief: as §1
# [7] = tested on: ATS95; assay: as above; settings: P. falciparum in erythrocytes, SYBR Green DNA, 72 h; series mostly up to 28.7 µM
# Method in brief: as §1
# [8] = tested on: C2A; assay: as above; settings: P. falciparum in erythrocytes, SYBR Green DNA, 72 h; series mostly up to 28.7 µM
# Method in brief: as §1
# [9] = tested on: CP185; assay: as above; settings: P. falciparum in erythrocytes, SYBR Green DNA, 72 h; series mostly up to 28.7 µM
# Method in brief: as §1
# [10] = tested on: CP191; assay: as above; settings: P. falciparum in erythrocytes, SYBR Green DNA, 72 h; series mostly up to 28.7 µM
# Method in brief: as §1
# [11] = tested on: CP192; assay: as above; settings: P. falciparum in erythrocytes, SYBR Green DNA, 72 h; series mostly up to 28.7 µM
# Method in brief: as §1
# [12] = tested on: CP194; assay: as above; settings: P. falciparum in erythrocytes, SYBR Green DNA, 72 h; series mostly up to 28.7 µM
# Method in brief: as §1
# [13] = tested on: CP201; assay: as above; settings: P. falciparum in erythrocytes, SYBR Green DNA, 72 h; series mostly up to 28.7 µM
# Method in brief: as §1
# [14] = tested on: CP211; assay: as above; settings: P. falciparum in erythrocytes, SYBR Green DNA, 72 h; series mostly up to 28.7 µM
# Method in brief: as §1
# [15] = tested on: CP215; assay: as above; settings: P. falciparum in erythrocytes, SYBR Green DNA, 72 h; series mostly up to 28.7 µM
# Method in brief: as §1
# [16] = tested on: CP217; assay: as above; settings: P. falciparum in erythrocytes, SYBR Green DNA, 72 h; series mostly up to 28.7 µM
# Method in brief: as §1
# [17] = tested on: CP237; assay: as above; settings: P. falciparum in erythrocytes, SYBR Green DNA, 72 h; series mostly up to 28.7 µM
# Method in brief: as §1
# [18] = tested on: CP238; assay: as above; settings: P. falciparum in erythrocytes, SYBR Green DNA, 72 h; series mostly up to 28.7 µM
# Method in brief: as §1
# [19] = tested on: CP247; assay: as above; settings: P. falciparum in erythrocytes, SYBR Green DNA, 72 h; series mostly up to 28.7 µM
# Method in brief: as §1
# [20] = at 12.8 µM (top of the series), parasite line A
# [21] = at 12.8 µM (top of the series), parasite line B
# [22] = at 28.7 µM (top of the series), parasite line A
# [23] = at 28.7 µM (top of the series), parasite line B
# Potency is the fitted concentration of half-maximal effect.
smiles,measurement,setting,value
Cc1cc(C(=O)NNCc2ccccc2)no1,"activity, negative = inhibition",[1]; [20],2.34%
same,"activity, negative = inhibition",[1]; [21],-1.58%
same,Potency,[2],inactive
same,Potency,[3],inactive
same,Potency,[4],inactive
same,Potency,[5],inactive
same,Potency,[6],inactive
same,Potency,[7],inactive
same,Potency,[8],inactive
same,Potency,[9],inactive
same,Potency,[10],inactive
same,Potency,[11],inactive
same,Potency,[12],inactive
same,Potency,[13],inactive
same,Potency,[14],inactive
same,Potency,[15],inactive
same,Potency,[16],inactive
same,Potency,[17],inactive
same,Potency,[18],inactive
same,Potency,[19],inactive
Nc1c(Br)cc(Br)cc1CNC1CCC(O)CC1 (stereo unspecified),"activity, negative = inhibition",[1]; [22],8.81%
same,"activity, negative = inhibition",[1]; [23],-8.99%
same,Potency,[2],inactive
same,Potency,[3],inactive
same,Potency,[4],inactive
same,Potency,[5],inactive
same,Potency,[6],inactive
same,Potency,[7],inactive
same,Potency,[8],inactive
same,Potency,[9],inactive
same,Potency,[10],inactive
same,Potency,[11],inactive
same,Potency,[12],inactive
same,Potency,[13],inactive
same,Potency,[14],inactive
same,Potency,[15],inactive
same,Potency,[16],inactive
same,Potency,[18],inactive
same,Potency,[19],inactive
O=S(=O)(O)c1ccc2c(N=Nc3ccc(S(=O)(=O)O)c4ccccc34)c(O)c(S(=O)(=O)O)cc2c1,"activity, negative = inhibition",[1]; [22],-19.8%
same,"activity, negative = inhibition",[1]; [23],-30%
same,Potency,[2],inactive
same,Potency,[3],inactive
same,Potency,[4],inactive
same,Potency,[5],inactive
same,Potency,[6],inactive
same,Potency,[8],inactive
same,Potency,[9],inactive
same,Potency,[10],inactive
same,Potency,[11],inactive
same,Potency,[12],inactive
same,Potency,[13],inactive
same,Potency,[14],inactive
same,Potency,[16],inactive
same,Potency,[17],inactive
same,Potency,[18],inactive
same,Potency,[19],inactive
CCCCC(C)(O)C/C=C/[C@H]1[C@H](O)CC(=O)[C@@H]1CCCCCCC(=O)OC (stereo partly specified),"activity, negative = inhibition",[1]; [22],0.758%
same,"activity, negative = inhibition",[1]; [23],3.16%
same,Potency,[2],inactive
same,Potency,[3],inactive
same,Potency,[4],inactive
same,Potency,[5],inactive
same,Potency,[6],inactive
same,Potency,[7],inactive
same,Potency,[8],inactive
same,Potency,[9],inactive
same,Potency,[10],inactive
same,Potency,[11],inactive
same,Potency,[12],inactive
same,Potency,[13],inactive
same,Potency,[14],inactive
same,Potency,[16],inactive
same,Potency,[17],inactive
same,Potency,[18],inactive
same,Potency,[19],inactive
CC(=O)N[C@@H](CC(=O)O)C(=O)N[C@@H](CCC(=O)O)C(=O)O (Ac-Asp-Glu-OH),"activity, negative = inhibition",[1]; [22],24.6%
same,"activity, negative = inhibition",[1]; [23],14.8%
same,Potency,[2],inactive
same,Potency,[3],inactive
same,Potency,[4],inactive
same,Potency,[5],inactive
same,Potency,[6],inactive
same,Potency,[7],inactive
same,Potency,[8],inactive
same,Potency,[9],inactive
same,Potency,[10],inactive
same,Potency,[11],inactive
same,Potency,[12],inactive
same,Potency,[13],inactive
same,Potency,[14],inactive
same,Potency,[15],inactive
same,Potency,[16],inactive
same,Potency,[17],inactive
same,Potency,[18],inactive
same,Potency,[19],inactive
CN1C(=O)CN2CCc3ccccc3C2c2cc(Cl)ccc21 (stereo unspecified),"activity, negative = inhibition",[1]; [22],-10.8%
same,"activity, negative = inhibition",[1]; [23],-17.4%
same,Potency,[2],inactive
same,Potency,[3],12600 nM (active)
same,Potency,[4],inactive
same,Potency,[6],inactive
same,Potency,[7],inactive
same,Potency,[8],inactive
same,Potency,[9],inactive
same,Potency,[10],inactive
same,Potency,[11],inactive
same,Potency,[12],inactive
same,Potency,[13],inactive
same,Potency,[14],inactive
same,Potency,[15],inactive
same,Potency,[18],inactive
same,Potency,[19],inactive
O=C(COc1ccc(Cl)cc1)OCCNC12CC3CC(CC(C3)C1)C2,"activity, negative = inhibition",[1]; [22],9.51%
same,"activity, negative = inhibition",[1]; [23],10.7%
same,Potency,[2],inactive
same,Potency,[3],inactive
same,Potency,[4],inactive
same,Potency,[5],inactive
same,Potency,[6],inactive
same,Potency,[7],inactive
same,Potency,[8],inactive
same,Potency,[9],inactive
same,Potency,[10],inactive
same,Potency,[11],inactive
same,Potency,[12],inactive
same,Potency,[13],inactive
same,Potency,[14],inactive
same,Potency,[15],inactive
same,Potency,[16],inactive
same,Potency,[18],inactive
same,Potency,[19],inactive
O=C(O)c1cc(=O)c2c3nc4ccccc4oc-3cc(=O)c2[nH]1,"activity, negative = inhibition",[1]; [22],-19%
same,"activity, negative = inhibition",[1]; [23],-11.6%
same,Potency,[2],14100 nM (active)
same,Potency,[3],1260 nM (active)
same,Potency,[4],inactive
same,Potency,[6],inactive
same,Potency,[7],inactive
same,Potency,[8],inactive
same,Potency,[9],inactive
same,Potency,[10],inactive
same,Potency,[11],inactive
same,Potency,[12],inactive
same,Potency,[13],inactive
same,Potency,[14],inactive
same,Potency,[15],inactive
same,Potency,[16],inactive
same,Potency,[17],2820 nM (active)
same,Potency,[18],inactive
same,Potency,[19],inactive
CC[N+](C)(C)Cc1ccccc1Br,"activity, negative = inhibition",[1]; [20],3.25%
same,"activity, negative = inhibition",[1]; [21],6.79%
same,Potency,[2],inactive
same,Potency,[3],inactive
same,Potency,[4],inactive
same,Potency,[5],inactive
same,Potency,[6],inactive
same,Potency,[7],inactive
same,Potency,[8],inactive
same,Potency,[9],inactive
same,Potency,[10],inactive
same,Potency,[11],inactive
same,Potency,[12],inactive
same,Potency,[13],inactive
same,Potency,[14],inactive
same,Potency,[15],inactive
same,Potency,[16],inactive
same,Potency,[17],inactive
same,Potency,[18],inactive
same,Potency,[19],inactive
O=C1C(=O)c2ncccc2-c2cccnc21,Potency,[1]; parasite line A,891 nM (active)
same,Potency,[1]; parasite line B,1120 nM (active)
same,Potency,[2],891 nM (active)
same,Potency,[3],1000 nM (active)
same,Potency,[4],1000 nM (active)
same,Potency,[5],708 nM (active)
same,Potency,[6],1410 nM (active)
same,Potency,[7],1000 nM (active)
same,Potency,[8],3160 nM (active)
same,Potency,[9],2510 nM (active)
same,Potency,[10],3160 nM (active)
same,Potency,[11],953 nM (active)
same,Potency,[12],1350 nM (active)
same,Potency,[13],1690 nM (active)
same,Potency,[14],1070 nM (active)
same,Potency,[15],1350 nM (active)
same,Potency,[16],1260 nM (active)
same,Potency,[17],1000 nM (active)
same,Potency,[18],1000 nM (active)
same,Potency,[19],1580 nM (active)
CCCC(=O)O[C@]1(C(=O)CCl)[C@H](C)C[C@@H]2[C@H]3CCC4=CC(=O)C=C[C@]4(C)[C@@]3(F)C(=O)C[C@@]21C,Potency,[1]; parasite line A,1410 nM (active)
same,Potency,[1]; parasite line B,2240 nM (active)
same,Potency,[2],2510 nM (active)
same,Potency,[3],2510 nM (active)
same,Potency,[4],2820 nM (active)
same,Potency,[5],3160 nM (active)
same,Potency,[6],2820 nM (active)
same,Potency,[7],3550 nM (active)
same,Potency,[8],3550 nM (active)
same,Potency,[9],3160 nM (active)
same,Potency,[10],891 nM (active)
same,Potency,[11],4780 nM (active)
same,Potency,[12],3010 nM (active)
same,Potency,[13],3790 nM (active)
same,Potency,[14],1510 nM (active)
same,Potency,[15],3790 nM (active)
same,Potency,[16],3160 nM (active)
same,Potency,[17],3550 nM (active)
same,Potency,[18],3980 nM (active)
same,Potency,[19],2000 nM (active)
